Bioassay records (PubChem)
Bead autofluor – flagged as autofluorescent in microsphere protease counterscreen; compound autofluorescence counterscreen, microsphere flow cytometry; stronger effect = higher value; fluorescence intensity (concentration not given with the values); 360,000 tested, 3.1% active; AID 624483; in the data active means fluorescence intensity above about 16000; inconclusive means no clear call, values can overlap the other calls
MazF activator – increases E. coli MazEF RNase cleavage of RNA. P0AE70. 350,000 tested, 0.32% active. activation, % at 20 µM. FAM/BHQ RNA-DNA oligo cleavage fluorescence, 5 h; in the data active means activation above about 50%
Target sequence (P0AE70 whole entry, looked up): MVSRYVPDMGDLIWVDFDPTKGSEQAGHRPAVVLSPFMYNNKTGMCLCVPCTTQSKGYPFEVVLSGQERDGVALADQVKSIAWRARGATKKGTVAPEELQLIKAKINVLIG
Anthrax LF prot – inhibitors of Bacillus anthracis lethal factor protease | P15917 | multiplex microsphere protease cleavage assay, LF | inhibition, % at 10 µM | 360,000 tested, 0.12% active | AID 588501; further: plate controls were buffer without enzyme for full effect and enzyme alone for no effect
BoNT A protease – inhibitors of Botulinum neurotoxin A light chain protease | multiplex microsphere protease substrate cleavage, flow cytometry | inhibition, % at 10 µM | 360,000 tested, 0.17% active; further: plate controls were buffer without enzyme for full effect and enzyme alone for no effect
BoNT-F LC inh – BoNT F light chain protease inhibition; Multiplex microsphere protease cleavage assay, flow cytometry; inhibition, % at 10 µM; 360,000 tested, 0.22% active; AID 588497; in the data active means inhibition above about 35%, passing the limit was not always enough; inconclusive means no clear call, values can overlap the other calls; further: plate controls were buffer without enzyme for full effect and enzyme alone for no effect
* marks the source's active call; other numbers are inactive results; ? = inconclusive; . = not tested or not shown; + = active, no number; ! = a repeat was not active. Sampled rows, rich in hits. Any-hit rate of the full collection: about 3.6%. Unless noted, no stated cut-off is given here; in the data, active means inhibition above about 30%; inconclusive means no clear call, values can overlap the other calls; inactive means below that.

SMILES	Bead autofluor	MazF activator	Anthrax LF prot	BoNT A protease	BoNT-F LC inh
O=S(=O)(NCC(c1ccccc1)N1CCNCC1)c1ccc(Cl)cc1 (centres undefined)	21805*	5.5	-1.9	-2.4	-6.6
CSCCC(NC(=O)OC(C)(C)C)C(=O)NC(C(=O)NC(CC(C)C)C(N)=O)C(C)C (centres undefined)	9295	6.1	10.6	2.1	71.7*
Cc1ccc(Cn2nnc3c(=O)[nH]c(C4CCN(C(=O)c5cccs5)CC4)nc32)cc1	23099*	-0.3	-0.3	-1.1	-3.2
CCOC(=O)N1CCN(C(=O)COc2ccc3c(c2)C(=O)CC(C)(C)O3)CC1	4941	-20.7	-2.3	-0.8	-9.0
COc1ccc(N2CCN(/C(=N\S(=O)(=O)c3ccc(C)cc3)Nc3nc(C)cc(C)n3)CC2)cc1	19034*	9.6	-2.8	2.3	0.3
O=C(NCC1CCCO1)Nc1ccc2c(c1)OCO2 (centres undefined)	2475	-5.3	-2.0	-0.7	-8.1
COc1cc(OC)cc(C(=O)NN2CCOCC2)c1	4663	1.4	-4.8	-0.8	-8.8
CCOC(=O)c1c(-n2c(C)cc(C=O)c2C)sc2c1CCCC2	22089*	-6.9	-3.5	-0.1	-0.2
C[C@@H]1CCCCO[C@H](CN(C)S(=O)(=O)c2ccccc2)[C@@H](C)CN([C@H](C)CO)C(=O)c2cc(NC(=O)Cc3ccccc3)ccc2O1	2902	-4.0	-8.9	-0.3	-6.8
CCOc1ccc(C(=O)NC(=S)Nc2ccc(N3CCC(C)CC3)cc2)cc1[N+](=O)[O-]	14746	1.7	-10.6	-6.9	39.4*
CCn1c(C)nc2cc(-c3nnc(-c4c(-c5ccccc5)noc4C)o3)ccc21	16285*	4.7	0.2	0.1	-0.2
CCCCN1C(=O)C(=O)N(CC(=O)c2cc(C)n(-c3cc(C)on3)c2C)C1=O	9120	1.6	-1.0	-1.6	-1.7
O=C(C1=C(O)C(=O)N(CCN2CCOCC2)C1c1cccnc1)c1cc2ccccc2o1 (centres undefined)	19706*	-10.5	-2.9	-1.0	-4.0
Cc1cc2nc3ccc(=[N+](C)C)cc-3sc2cc1N	3584	-12.1	20.0	61.4*	-9.6
COc1cc(NC(=O)N[C@H](C(=O)O)C(C)C)cc(OC)c1	21545*	-3.5	1.2	1.9	4.5
Cc1csc(C2=C(O)CN(CCc3ccccc3)C2=N)n1	12294	-1.2	-4.4	-1.7	-13.9
CCOC(=O)N1CCC(NC(=O)c2cc(COc3c(C)cccc3C)on2)CC1	6035	-5.8	-0.9	-0.5	-1.1
Cn1c(=O)c2c(nc(CN3CCN(Cc4ccccc4)CC3)n2CCN2CCOCC2)n(C)c1=O	5869	-0.5	-1.6	0.4	1.3
O=C1CC(c2ccc(Cl)cc2)CC(O)=C1C=NCCO (centres undefined)	3888	-0.6	4.2	-1.9	-6.6
O=S(=O)(c1ccc(F)cc1)N1CCC(n2cnc3ccccc32)CC1	3877	7.3	-12.1	-1.9	-25.4
O=C(Nc1ccc(Cl)c(C(F)(F)F)c1)C1Cc2c(-c3ccccc3)ccnc2O1 (centres undefined)	3655	.	3.5	-0.3	-1.4
CN(CC(=O)Nc1ccc(Cl)cc1)CC(=O)Nc1sc2c(c1C(N)=O)CCC2	3628	6.4	-6.3	-0.4	1.9
O=c1[nH]c2cc(F)ccc2c2ccc(F)cc12	3615	5.8	8.0	0.5	14.1
Cc1ccc(NC(=O)Cn2c(=O)oc3ccccc32)cc1C	3473	5.9	-2.1	-2.6	-7.7
c1ccc(Cn2c(NCc3ccco3)nc3ccccc32)cc1	22272*	6.8	3.0	?	5.2
SMILES	Bead autofluor	MazF activator	Anthrax LF prot	BoNT A protease	BoNT-F LC inh
O=C(COc1ccc(N2CC(C(=O)O)CC2=O)cc1)Nc1cccc(C(F)(F)F)c1 (centres undefined)	23245*	3.4	0.6	?	-1.2
Cc1cccc(OC(=O)C2C(c3ccccc3)C(C(=O)O)C2c2ccccc2)c1 (centres undefined)	15795	2.6	-0.8	2.8	5.6
CCCCN(C(=O)C1=NN(c2ccccc2)C(=O)CC1)c1c(N)n(CC(C)C)c(=O)[nH]c1=O	4222	2.1	-0.3	-0.7	7.3
Cn1c(-c2ccc3c(c2)OCO3)cnc1N	19330*	2.4	-3.5	1.7	-9.2
CC(Cc1ccccc1)=NNS(=O)(=O)c1ccc([N+](=O)[O-])cc1	3947	88.0*	-5.6	0.4	-0.7
O=C(NC(CO)(CO)CO)c1coc(=O)c(Br)c1	17123*	8.0	-2.1	-0.9	-1.6
O=c1[nH]c(C2CCCN(S(=O)(=O)c3ccccc3)C2)nc2c1nnn2Cc1ccccc1 (centres undefined)	22466*	-13.4	-0.9	2.2	1.9
O=C(NC1CCCC1)c1cc2nc(-c3ccccc3)cc(-c3ccccc3)n2n1	4954	-0.1	-3.0	-0.5	-3.0
COc1ccc(N2C(=O)c3cccc4c(N(C)CCO)ccc(c34)C2=O)cc1	4739	155.0*	5.5	7.1	?
CSc1ccccc1-n1nnnc1SCC(=O)NCc1cccs1	5236	-3.6	-18.1	-1.7	?
Fc1ccc(-c2ccnc3nc(N4CCOCC4)nn23)cc1	23704*	4.5	-1.3	-0.8	-2.7
O=C(NC1CCCC1)C1(c2ccccc2)CCN(S(=O)(=O)c2ccccc2)CC1	24081*	1.8	-1.2	?	-3.5
CC(C)CNC(=O)c1coc(=O)c(Br)c1	8945	-16.0	-8.2	0.3	3.5
O=C(O)c1cc(-c2ccccn2)n[nH]1	22786*	-4.1	1.3	0.7	0.6
Fc1ccc(Br)cc1C1C=C(c2ccc(Br)cc2)Nc2ncnn21 (centres undefined)	22136*	2.3	-1.0	-5.2	-6.8
CCOCCCn1c(=NC(C)=O)c(C(=O)OCC)cc2c(=O)n3ccccc3nc21	23789*!	5.0	-4.7	-0.7	-8.7
CNC(=S)N1N=C(c2ccc(C)cc2)CC1c1ccc(Br)cc1 (centres undefined)	23443*	9.6	-1.9	-0.3	-0.2
NNC(=O)c1ccc2[nH]c3c(c2c1)CCCC3	4272	8.3	2.1	-0.7	-2.7
COc1ccc(S(=O)(=O)N2CCCCC2)cc1NC(=O)c1ccc(N2CCCC2=O)cc1	3434	11.2	-4.5	-0.4	-10.8
N#Cc1ccc(-c2cccnc2)nc1SCC(=O)c1ccccc1	.	+	.	.	.
COc1cc2cc(C(c3nnnn3C3CCCC3)N(C)C3CCCCC3)c(=O)[nH]c2cc1OC (centres undefined)	21407*	1.4	0.4	-1.6	-1.3
O=S(Cc1ccc(Br)cc1)Cc1nnc(SCc2c(Cl)cccc2Cl)n1-c1ccccc1 (centres undefined)	11794	-4.5	-2.5	-0.2	-0.6
Cn1cnnc1SCC(=O)c1ccc2c(c1)OCCO2	16723*	-3.8	-3.9	-2.2	-1.8
CN(C)c1ccc(/C=C(/NC(=O)c2ccccc2)C(=O)N2CCCC2)cc1	6148	59.5*	0.8	0.4	-0.9
CCC(=O)Nc1nnc(SCC(=O)Nc2cccc(Cl)c2)s1	5528	0.2	-1.3	-0.1	0.0
Cc1ccccc1C(NC(N)=O)c1ccccc1 (centres undefined)	16482*	-20.9	-2.6	-1.9	-3.7
O=[N+]([O-])c1c(C(Cl)Cl)nn(-c2ccc(Cl)cc2)c1N1CCCCC1	2074	-3.5	-0.6	0.3	-4.9
CCNC(=O)c1sc(-c2ccccc2)nc1C	21235*	-2.0	0.6	?	-3.8
C/C(=N\NC(=O)c1cc(-c2ccc(C)s2)[nH]n1)c1ccco1	2007	1.6	0.3	0.4	3.1
COc1ccc(-c2cc3c(o2)CCCC3OCCN2CCOCC2)cc1 (centres undefined)	5387	.	-0.3	-0.3	3.7
